Screening data: PubChem, several laboratories
OPRM1-OPRD1 inv – inverse agonist of human OPRM1-OPRD1 heterodimerization; P35372+P41143; cell-based MOR-DOR heterodimer luminescence, inverse agonism; inhibition, % at 9.3 µM; 0.21% of 340,000 active; AID 504357; in the data active means inhibition above about 22%, passing the limit was not always enough
HTR5A inv ag – HTR5A inverse agonism, opioid heterodimer counter-screen; P47898; HTR5A cell line, luminescence; inhibition, % at 9.3 µM; 0.083% of 340,000 active; in the data active means inhibition mostly above about 23%, no sharp cut-off; inactive means mostly below about 18%
V-ATPase pH – alters yeast V-ATPase proton transport; response, % at 10 µM; 0.37% of 350,000 active; S. cerevisiae, pHLuorin cytosolic pH fluorescence; in the data active means response mostly above about 7.3%, no sharp cut-off; inactive means mostly below about 5.4%; further: actives read high
MIN6 prolif – induces beta-cell replication in MIN6 cells; MIN6 cells proliferation, ATPlite luminescence, 48 h; cells starved in 0.2% serum; 100% = growth in 10% serum; 0.29% of 330,000 active; proliferation, % at 10 µM; AID 2380;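 active means compounds whose signal lies at least 3.5 SD above the mean of all wells on their plate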
HTR5A ag ctr – activates human HTR5A in OPRM1-OPRD1 agonist counter-screen. HTR5A agonist assay, luminescence, cell-based. AID 504692. P47898. activation, % at 9.3 µM. 0.61% of 340,000 active; in the data active means activation mostly above about 9.5%, no sharp cut-off; inactive means mostly below about 7.6%
MOR-DOR ag – OPRM1-OPRD1 heterodimerization agonism; P35372+P41143; cells, luminescence; activation, % at 9.3 µM; 0.3% of 340,000 active; in the data active means activation above about 18%
V-ATPase pH SP – yeast V-ATPase proton transport regulation | shares compounds with V-ATPase pH | S. cerevisiae pHLuorin cytosolic pH | response, % at 10 µM | 2% of 980 active; in the data active means response above about 24%
Of the large screens only hits and unclear results are named; the others gave an inactive call (follow-up assays come after a bar, where shown). Most compounds without a hit are left out; they make up all but 1.7% or so of the library.

C=CCn1c(=O)c(CCC(=O)Nc2ccc(N3CCOCC3)cc2)nc2cc(C(F)(F)F)ccc21	none
CNc1[nH]c(=O)[nH]c(=O)c1N=Nc1cc(Cl)ccc1Cl	none (no result: OPRM1-OPRD1 inv, HTR5A inv ag, HTR5A ag ctr, MOR-DOR ag)
CCN(CC(=O)Nc1ccc(NC(C)=O)cc1)C(=O)c1cc(C)on1	V-ATPase pH 10 | V-ATPase pH SP inactive
O=C1NC(=O)C([N+](=O)[O-])=C(O)C1=O	none (no result: OPRM1-OPRD1 inv, HTR5A inv ag, MIN6 prolif, HTR5A ag ctr, MOR-DOR ag)
O=C(Nc1ccccc1OC(=O)c1ccccc1)c1ccccc1	V-ATPase pH 15 (no result: MIN6 prolif) | V-ATPase pH SP inactive
COc1ccc(C(=O)Nc2cc(C)nn2-c2ccc(F)cc2)cc1	V-ATPase pH 11 | V-ATPase pH SP inactive
CCCCCn1nc(C)c(/C=N/NC(=O)c2ccoc2C)c1C	none
Cc1ccnc(NS(=O)(=O)c2ccc(NC(=O)c3ccc(N4C(=O)CCC4=O)cc3)cc2)n1	V-ATPase pH 12 | V-ATPase pH SP inactive
Cc1cccc(NC(=S)N(CCN2CCOCC2)Cc2cc3cc4c(cc3[nH]c2=O)OCCO4)c1	none
Cc1cccc2c1CCCC2=O	V-ATPase pH 12 (no result: MIN6 prolif) | V-ATPase pH SP inactive
CC(C)Cn1c(SCC(=O)NC2CC2)nc2ccccc21	none (no result: OPRM1-OPRD1 inv, HTR5A inv ag, MIN6 prolif, HTR5A ag ctr, MOR-DOR ag)
CCOC(=O)c1ccc(NC(=O)COc2ccccc2CNCCc2ccccc2)cc1	V-ATPase pH 14 | V-ATPase pH SP inactive
Cc1cc(C)n(CC(=O)Nc2ccccc2)n1	V-ATPase pH 11 | V-ATPase pH SP inactive
COc1ccc(C2=NS(=O)(=O)N(C)C(C(=O)NC3CCCCC3)=C2)cc1	V-ATPase pH 11 | V-ATPase pH SP inactive
CCCC(=O)Nn1cnc2c(c1=O)C1(CCCC1)Cc1ccccc1-2	none
COC(Cc1nnc(SC)n1-c1ccc(Cl)cc1)OC	none
O=C(CCC(=O)c1ccc(F)cc1)NN1C(=O)NC2(CCCCC2)C1=O	none
COc1ccccc1NNC(=O)c1cc(C(C)(C)C)nn1Cc1ccccc1	none
COc1cc(CC(=O)OCC(=O)NCCc2ccc(S(N)(=O)=O)cc2)cc(OC)c1OC	none
CC(C)(C)OC(=O)N1CCC2(CC1)Oc1ccc(F)cc1C(=O)C21CC(c2ccc(Cl)cc2)=NO1 (stereo not drawn)	none (no result: OPRM1-OPRD1 inv, HTR5A inv ag, V-ATPase pH, HTR5A ag ctr, MOR-DOR ag)
O=C(Nc1ccccc1OC(F)F)c1ccccc1	V-ATPase pH 11 | V-ATPase pH SP inactive
COc1ccccc1CNS(=O)(=O)c1ccc2c(c1)CCCN2C(C)=O	V-ATPase pH 12 | V-ATPase pH SP inactive
CN(C)c1ccc(N=Nc2nc3ccccc3n2C)cc1	none
CCOc1ccc(CCNC(=O)c2ccc(C)c(S(=O)(=O)N3CCOCC3)c2)cc1OCC	none (no result: MIN6 prolif)
Cc1ccc(C)c(NC(=S)N/N=C/C(C)c2ccccc2)c1 (stereo not drawn)	V-ATPase pH 15 | V-ATPase pH SP inactive
COc1cc2ncnc(NCc3ccccc3F)c2cc1OC	none
CN(CC(=O)Nc1ccc(F)cc1[N+](=O)[O-])Cc1ccccc1	V-ATPase pH 7.9 | V-ATPase pH SP inactive
O=C(c1ccco1)N1CCN(c2ncnc3c2nnn3Cc2ccccc2Cl)CC1	V-ATPase pH 10 | V-ATPase pH SP inactive
CCc1ccccc1N(C)S(=O)(=O)c1ccc2[nH]cc(C(=O)N3CCc4ccccc43)c(=O)c2c1	V-ATPase pH 22 | V-ATPase pH SP inactive
O=C(CN1CCN(C(=O)C2CC2)CC1)Nc1cc(C(F)(F)F)cc(C(F)(F)F)c1	none
COc1ccc(C(=O)C2CCN(C(=O)Nc3ccccc3C)CC2)cc1	none
Cc1ccc(Nc2cc(C(=O)NCCCN3CCOCC3)c3ccccc3n2)cc1C	none
Cc1cc2c(cc1C)C(=O)CCC2	none (no result: OPRM1-OPRD1 inv, HTR5A inv ag, MIN6 prolif, HTR5A ag ctr, MOR-DOR ag)
COc1ccc(NC(=O)C2CCCNC2)cc1OCC(C)C (stereo not drawn)	none
O=C(NCc1cccnc1)c1cc(C(=O)NCc2cccnc2)cc([N+](=O)[O-])c1	none (no result: OPRM1-OPRD1 inv, HTR5A inv ag, MIN6 prolif, HTR5A ag ctr, MOR-DOR ag)
COc1ccc(CC(=O)N2CC(=O)N(CCc3ccccc3)C(=O)C2)cc1	V-ATPase pH 8.7 | V-ATPase pH SP inactive
CC1CCCCN1S(=O)(=O)c1coc(C(N)=O)c1 (stereo not drawn)	V-ATPase pH 7.0 | V-ATPase pH SP inactive
